# Source: PubChem BioAssay
# CYP2C9 activ – human CYP2C9 activators, primary screen, biochemical, luminescence. Cytochrome P450 2C9 (Homo sapiens), P11712. recombinant CYP2C9, luciferin-H conversion; hits give high values; factor 1 = untreated enzyme, 0 = blocked. activation factor at 5 µM. hit rate 1.4% among 96,000. AID 1024, 2008;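 active = activation factor of 2 or more for CYP2C9 at a 5 µM dose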;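 also: 0 = sulfaphenazole-blocked wells and 1 = vehicle-only wells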
# Cav3 T inh – Cav3.2 calcium influx blockers – cell-based, Fluo-4 calcium fluorescence, FDSS, MLSMR library, primary screen | Cav3.2-expressing cells; hits give low values | B-score at 10 µM | hit rate 4% among 100,000;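 active = single-dose well whose peak fluorescence ratio is a statistical outlier from its plate by either plate-standardised score or position-corrected B-score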
# CYP2C9 inh – blockers of cytochrome P450 2C9 activity – biochemical, luminescence, ADME assay, primary screen. P11712. CYP2C9 Supersomes, luciferin-H conversion. inhibition, % at 5 µM. hit rate 20% among 96,000;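 active = blocking of liver enzyme CYP2C9 beyond about 50% at 5 µM, limit read from the data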
# CYP2C19 inhib – blockers of cytochrome P450 2C19 activity – biochemical, luminescence, ADME assay, primary screen. P33261. CYP2C19 Supersomes, luciferin-H EGE luminescence, 30 min. inhibition, % at 5 µM. hit rate 21% among 96,000. AID 778, 2007;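 active = CYP2C19 inhibition above a set limit at 5 µM in the primary screen, cut at about 50% in these data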;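 also: plate controls were negative control wells for no effect and 2.5 mM tranylcypromine positive control for full effect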
# CYP2C19 act – human CYP2C19 activators, primary screen, biochemical, luminescence. Cytochrome P450 2C19 (Homo sapiens), P33261. recombinant CYP2C19, luciferin-H EGE luminescence; hits give high values; 0 = fully inhibited enzyme, 1 = untreated enzyme. activation factor at 5 µM. 96,000 tested, under 10 active;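 active = activation factor of at least 2 at 5 µM in the primary screen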;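 also: 0 = wells with 2.5 mM tranylcypromine and 1 = vehicle-only wells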
# Numbers without * were called inactive; x = not tested or not shown. Compounds with a hit are over-represented: about 27% of the library has one in this group of screens.
SMILES,CYP2C9 activ,Cav3 T inh,CYP2C9 inh,CYP2C19 inhib,CYP2C19 act
Cc1noc(C)c1COC(=O)c1ccc2c(c1)OCO2,0.6,0.364,36.5,36.4,0.6
O=C(NCc1ccccc1)c1cccc(NC(=O)c2ccco2)c1,0.1,0.39,85.3*,55.5*,0.4
N#CCSc1ccsc1C(=O)Nc1ccc(F)cc1,1.2,0.0258,-23.4,53.1*,0.5
CN(C)S(=O)(=O)c1cc(S(=O)(=O)N(C)C)c(Cl)cc1N,0.8,-0.106,17.2,33.4,0.7
Cn1c(=O)c2c(nc(CN3CCN(C(=O)c4ccco4)CC3)n2Cc2ccc(Cl)cc2)n(C)c1=O,0.8,1.33,23.1,11.5,0.9
CC(C)NC(=O)c1cc(=O)n(C)c(=O)n1C,0.9,0.0786,10.5,13.9,0.9
COc1cccc(OC)c1OCCCCN1CCCC1,1.1,0.221,-10.5,1.1,1
CCN(CC)S(=O)(=O)c1cccc(C(=O)N[C@H](C(=O)OCC(=O)NC(=O)NC)C(C)C)c1,0.8,0.986,23.8,31.4,0.7
COCCCNC(=O)CN1C(=O)c2ccccc2C1=O,1,0.147,0.2,2.7,1
O=C(Nc1cccc(F)c1)C1CCN(c2nnnn2-c2ccccc2)CC1,0.5,-7.55*,50.6*,38.4,0.6
Cc1[nH][nH]c(=O)c1C(c1ccc(-c2ccc(Cl)cc2Cl)o1)c1c(C)[nH][nH]c1=O,0.5,-0.442,48.0,74.1*,0.3
CC1(C)C2CCC1(CS(=O)(=O)N1CCCc3ccccc31)C(=O)C2 (stereo not drawn),3.2*,x,-222.2,41.5,0.6
c1ccc2c(CSCCc3ccncc3)cccc2c1,0.1,-1.2,93.7*,97.0*,0
O=C(Nc1ccc(Oc2ccccc2)cc1)c1cnc2n(c1=O)CCS2,0.9,x,5.3,0.9,1
CCCCNC(=O)c1onc(CSc2cccc(Cl)c2)c1C(=O)O,0.2,-1.31,84.2*,28.1,0.7
CCCCC(=O)N1CCCC(c2nc3c(nnn3Cc3cc(C)ccc3C)c(=O)[nH]2)C1 (stereo not drawn),0.1,-0.323,86.7*,66.8*,0.3
CCOC(=O)CSc1nnnn1-c1cccc2ccccc12,x,-0.272,x,x,x
CCOc1ccc(OCc2ccc(C(=O)N3CCCC3)o2)cc1,0.4,-0.0598,57.2*,39.4,0.6
CCN(CC)S(=O)(=O)c1cccc(-c2nnc(SCC(=O)c3cc(C)n(C)c3C)o2)c1,0.7,-0.479,34.1,20.3,0.8
CCOc1ccc(S(=O)(=O)N2c3ccccc3CC2C)cc1 (stereo not drawn),0.1,-3.57*,93.9*,52.3*,0.5
CCC(=O)Nc1ccc(NC(=O)c2ccco2)c(OC)c1,0.7,-0.0419,26.2,-5.6,1.1
COc1ccc(C)cc1-n1nnnc1SCC(=O)c1ccc2c(c1)OCCO2,1.2,-0.389,-17.3,-2.8,1
Clc1ccc(Cn2cccc2C2=NCCO2)cc1,0.7,-0.926,34.8,66.9*,0.3
CN1CCN(C/C(=C2/N=C(c3ccccc3)OC2=O)N(C)C)CC1,1.1,0.162,-10.8,-7.5,1.1
COc1cccc(C(=O)N(Cc2nc(-c3cccc(C)c3)no2)C(C)C)c1OC,0.2,-5.76*,81.8*,74.4*,0.3
O=C(Cn1nc(-c2ccccc2)nc1-c1ccccc1)N1CCOCC1,1,-0.566,4.9,8.1,0.9
CC(c1ccco1)N(C(=O)c1ccc(Cl)s1)c1ccccn1 (stereo not drawn),0.4,0.1,58.7*,88.6*,0.1
CCOc1ccc(-c2nnc3sc(COc4ccc(Cl)cc4)nn23)cc1,1.1,0.334,-6.9,17.7,0.8
O=C(C1CC1)N1CCc2cc(Br)cc(S(=O)(=O)N3CCCCCC3)c21,0.8,-3.49,21.3,90.2*,0.1
